The values below come from PMC7862700, “An all-to-all approach to the identification of sequence-specific readers for epigenetic DNA modifications on cytosine”.

Assay in all cases: DAPPL (digital affinity profiling via proximity ligation, sequencing); 10 mM Tris-HCl pH 7.5, 50 mM NaCl, 1 mM DTT, 4% glycerol, room temperature, 30 min; GST-TFs on glutathione beads, 16-mer random dsDNA library, 0.1% formaldehyde crosslink after washing; high values mean tight binding
The target in assay [1] is T1, FEV (Homo sapiens, UniProt Q99581 1-238).
T1 sequence: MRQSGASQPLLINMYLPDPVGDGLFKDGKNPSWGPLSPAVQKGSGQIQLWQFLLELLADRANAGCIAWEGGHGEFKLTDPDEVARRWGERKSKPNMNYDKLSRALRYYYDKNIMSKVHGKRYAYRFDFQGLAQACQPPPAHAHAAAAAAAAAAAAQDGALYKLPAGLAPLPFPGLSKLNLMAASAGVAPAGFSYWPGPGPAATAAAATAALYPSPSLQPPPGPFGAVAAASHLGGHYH
To be noted: protein: recombinant; tags: N-terminal GST; dsDNA, one strand shown. Put shortly:
(§1)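 After expression in yeast as GST fusions, human transcription factors were bound to glutathione beads, DNA-barcoded and mixed with a tag-only sample. The pools were incubated with 200 nmole of a 16-mer random double-stranded DNA library in Tris/NaCl/DTT/glycerol buffer (30 min, room temperature), washed and crosslinked with 0.1% formaldehyde. Proximity ligation with BsaI/T4 ligase ran for 1 h at 37 °C, before PCR amplification and sequencing on an Illumina NextSeq500. Binding signal is a hexamer's read frequency for a factor divided by its frequency for the tag-only sample.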

For assay [2], the target named is ETV5 (Homo sapiens, UniProt P41161 1-510). To be noted: protein: recombinant; tags: N-terminal GST; dsDNA, one strand shown. Put shortly: as §1
Assay [3] concerns the target HSF1 (Homo sapiens, UniProt Q00613 1-529). To be noted: protein: recombinant; tags: N-terminal GST; chain copies: 3; dsDNA, one strand shown. Put shortly: as §1
Assay [4] has as its target T2, SPIC (Homo sapiens, UniProt Q8N5J4 1-248).
T2 sequence: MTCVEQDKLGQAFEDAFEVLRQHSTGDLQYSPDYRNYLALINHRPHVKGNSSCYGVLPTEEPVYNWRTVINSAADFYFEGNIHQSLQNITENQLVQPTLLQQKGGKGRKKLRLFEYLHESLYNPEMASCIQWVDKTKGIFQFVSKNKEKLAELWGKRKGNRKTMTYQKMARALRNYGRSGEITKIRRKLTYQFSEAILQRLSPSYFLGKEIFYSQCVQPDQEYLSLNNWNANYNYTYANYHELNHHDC
The settings on record: protein: recombinant; tags: N-terminal GST; dsDNA, one strand shown. Put shortly:
as §1

For assay [5], the target named is ELF4 (Homo sapiens, UniProt Q99607 1-663). The settings on record: protein: recombinant; tags: N-terminal GST; dsDNA, one strand shown. The essentials: as §1
Assay [6] deals with T3, ELK4 (Homo sapiens, UniProt P28324-2 1-405).
T3 sequence: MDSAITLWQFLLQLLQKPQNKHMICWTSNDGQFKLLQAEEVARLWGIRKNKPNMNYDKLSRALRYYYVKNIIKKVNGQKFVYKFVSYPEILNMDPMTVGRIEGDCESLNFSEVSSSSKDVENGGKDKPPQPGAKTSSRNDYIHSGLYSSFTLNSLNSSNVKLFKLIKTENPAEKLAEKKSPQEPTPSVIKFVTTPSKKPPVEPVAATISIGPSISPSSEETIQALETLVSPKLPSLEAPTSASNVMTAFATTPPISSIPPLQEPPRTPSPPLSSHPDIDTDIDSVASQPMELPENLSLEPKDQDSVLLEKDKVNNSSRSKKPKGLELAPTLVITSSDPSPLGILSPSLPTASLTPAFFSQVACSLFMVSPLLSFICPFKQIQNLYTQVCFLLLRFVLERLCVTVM
To be noted: protein: recombinant; tags: N-terminal GST; dsDNA, one strand shown. Put shortly: as §1

For assay [7], the target named is T4, ETV2 (Homo sapiens, UniProt O00321 1-342).
T4 sequence: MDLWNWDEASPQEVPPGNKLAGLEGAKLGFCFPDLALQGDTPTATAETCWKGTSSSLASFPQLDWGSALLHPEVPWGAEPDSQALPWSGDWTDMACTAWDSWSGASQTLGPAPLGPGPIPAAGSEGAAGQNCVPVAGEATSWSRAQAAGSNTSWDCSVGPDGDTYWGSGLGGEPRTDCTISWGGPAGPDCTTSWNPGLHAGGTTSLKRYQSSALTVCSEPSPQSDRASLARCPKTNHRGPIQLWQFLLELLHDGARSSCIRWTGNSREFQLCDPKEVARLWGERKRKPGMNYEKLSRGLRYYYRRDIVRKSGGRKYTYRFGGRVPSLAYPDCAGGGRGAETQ
The settings on record: protein: recombinant; tags: N-terminal GST; dsDNA, one strand shown. The essentials:
as §1

The target in assay [8] is T5, ELF3 (Homo sapiens, UniProt P78545 1-371).
T5 sequence: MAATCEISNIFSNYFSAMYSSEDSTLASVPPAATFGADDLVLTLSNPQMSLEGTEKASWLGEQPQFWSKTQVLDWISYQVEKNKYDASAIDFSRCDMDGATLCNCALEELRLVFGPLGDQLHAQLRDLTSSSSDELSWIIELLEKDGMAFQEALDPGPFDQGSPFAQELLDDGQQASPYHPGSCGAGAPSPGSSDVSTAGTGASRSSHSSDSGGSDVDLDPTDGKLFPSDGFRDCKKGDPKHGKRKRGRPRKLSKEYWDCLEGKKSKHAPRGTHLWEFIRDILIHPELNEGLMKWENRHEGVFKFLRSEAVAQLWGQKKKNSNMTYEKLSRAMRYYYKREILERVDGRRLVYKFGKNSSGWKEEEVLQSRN
To be noted: protein: recombinant; tags: N-terminal GST; dsDNA, one strand shown. The essentials: as §1

Assay [9] has as its target CRX (Homo sapiens, UniProt O43186 1-299). The settings on record: protein: recombinant; tags: N-terminal GST; dsDNA, one strand shown. Put shortly:
as §1

Assay [10] deals with ETV1 (Homo sapiens, UniProt P50549 1-477). The settings on record: protein: recombinant; tags: N-terminal GST; dsDNA, one strand shown. Put shortly:
as §1

In assay [11] the target is T6, ERF (Homo sapiens, UniProt P50548 1-548).
T6 sequence: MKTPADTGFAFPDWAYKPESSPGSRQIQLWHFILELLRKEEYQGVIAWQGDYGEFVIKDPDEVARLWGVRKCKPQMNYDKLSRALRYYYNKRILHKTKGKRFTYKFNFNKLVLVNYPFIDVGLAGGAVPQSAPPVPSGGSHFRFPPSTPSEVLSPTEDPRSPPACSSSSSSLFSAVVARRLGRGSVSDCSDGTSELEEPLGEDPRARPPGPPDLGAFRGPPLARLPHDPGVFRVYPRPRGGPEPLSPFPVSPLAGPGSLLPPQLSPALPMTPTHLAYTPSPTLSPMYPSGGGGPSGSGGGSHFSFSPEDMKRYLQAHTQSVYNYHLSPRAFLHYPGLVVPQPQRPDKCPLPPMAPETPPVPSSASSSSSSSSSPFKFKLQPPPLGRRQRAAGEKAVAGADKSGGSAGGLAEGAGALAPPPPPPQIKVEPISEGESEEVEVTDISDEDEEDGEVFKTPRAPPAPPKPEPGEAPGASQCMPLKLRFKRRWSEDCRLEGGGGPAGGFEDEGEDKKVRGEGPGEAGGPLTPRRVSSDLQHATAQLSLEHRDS
The settings on record: protein: recombinant; tags: N-terminal GST; dsDNA, one strand shown. Put shortly: as §1

Assay [12] deals with T7, ETV3L (Homo sapiens, UniProt Q6ZN32 1-361).
T7 sequence: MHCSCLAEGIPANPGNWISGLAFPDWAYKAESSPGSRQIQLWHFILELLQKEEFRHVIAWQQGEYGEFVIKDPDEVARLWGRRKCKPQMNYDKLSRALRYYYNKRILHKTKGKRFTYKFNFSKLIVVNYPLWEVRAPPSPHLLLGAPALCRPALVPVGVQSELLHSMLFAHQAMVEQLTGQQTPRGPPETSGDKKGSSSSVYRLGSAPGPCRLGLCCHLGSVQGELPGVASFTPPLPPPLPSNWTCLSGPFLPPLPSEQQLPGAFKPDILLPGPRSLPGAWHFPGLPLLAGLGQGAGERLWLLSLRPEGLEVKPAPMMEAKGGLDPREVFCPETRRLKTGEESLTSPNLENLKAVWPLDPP
The settings on record: protein: recombinant; tags: N-terminal GST; dsDNA, one strand shown. Put shortly:
as §1

Assay [13] addresses T8, ETS2 (Homo sapiens, UniProt P15036 1-469).
T8 sequence: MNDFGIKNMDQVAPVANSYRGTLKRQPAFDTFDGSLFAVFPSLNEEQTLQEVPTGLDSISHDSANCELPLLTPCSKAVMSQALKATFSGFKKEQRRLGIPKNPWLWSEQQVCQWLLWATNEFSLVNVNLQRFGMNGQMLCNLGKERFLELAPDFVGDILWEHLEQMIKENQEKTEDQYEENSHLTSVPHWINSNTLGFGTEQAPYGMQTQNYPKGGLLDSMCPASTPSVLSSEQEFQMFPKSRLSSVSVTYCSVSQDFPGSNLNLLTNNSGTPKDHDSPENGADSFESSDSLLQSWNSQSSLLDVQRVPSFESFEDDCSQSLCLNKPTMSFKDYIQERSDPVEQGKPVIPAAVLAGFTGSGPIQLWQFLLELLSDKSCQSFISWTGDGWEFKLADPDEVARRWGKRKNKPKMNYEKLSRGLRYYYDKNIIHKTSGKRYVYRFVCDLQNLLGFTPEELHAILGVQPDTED
To be noted: protein: recombinant; tags: N-terminal GST; dsDNA, one strand shown. The essentials:
as §1

The target in assay [14] is T9, SPDEF (Homo sapiens, UniProt O95238 1-335).
T9 sequence: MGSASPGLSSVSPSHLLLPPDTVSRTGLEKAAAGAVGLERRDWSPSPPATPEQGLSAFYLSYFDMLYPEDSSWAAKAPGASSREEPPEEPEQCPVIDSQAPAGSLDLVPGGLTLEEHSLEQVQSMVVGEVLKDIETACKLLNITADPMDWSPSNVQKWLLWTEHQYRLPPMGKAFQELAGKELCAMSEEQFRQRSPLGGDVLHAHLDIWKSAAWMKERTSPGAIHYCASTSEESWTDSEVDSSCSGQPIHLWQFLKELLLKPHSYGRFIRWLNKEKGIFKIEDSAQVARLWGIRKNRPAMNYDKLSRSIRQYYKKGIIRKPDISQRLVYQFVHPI
To be noted: protein: recombinant; tags: N-terminal GST; dsDNA, one strand shown. The essentials:
as §1

The target in assay [15] is T10, ETV7 (Homo sapiens, UniProt Q9Y603 1-341).
T10 sequence: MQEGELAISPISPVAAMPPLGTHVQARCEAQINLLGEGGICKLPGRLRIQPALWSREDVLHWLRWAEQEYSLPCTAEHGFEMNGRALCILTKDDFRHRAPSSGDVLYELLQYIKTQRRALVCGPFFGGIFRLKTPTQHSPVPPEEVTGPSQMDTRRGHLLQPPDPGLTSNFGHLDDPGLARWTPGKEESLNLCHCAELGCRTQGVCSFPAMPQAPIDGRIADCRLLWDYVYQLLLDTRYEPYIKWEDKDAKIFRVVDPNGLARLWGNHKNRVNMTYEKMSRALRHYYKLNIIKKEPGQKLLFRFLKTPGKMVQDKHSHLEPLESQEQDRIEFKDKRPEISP
To be noted: protein: recombinant; tags: N-terminal GST; dsDNA, one strand shown. Put shortly:
as §1

Assay [16] concerns the target T11, ELF5 (Homo sapiens, UniProt Q9UKW6-2 1-255).
T11 sequence: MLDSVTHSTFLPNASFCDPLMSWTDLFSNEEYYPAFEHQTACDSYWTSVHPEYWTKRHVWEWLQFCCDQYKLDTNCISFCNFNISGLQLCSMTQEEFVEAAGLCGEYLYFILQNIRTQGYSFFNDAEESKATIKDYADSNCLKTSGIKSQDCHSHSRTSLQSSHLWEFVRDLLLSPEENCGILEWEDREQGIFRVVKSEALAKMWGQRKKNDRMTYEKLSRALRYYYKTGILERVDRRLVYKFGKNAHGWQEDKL
To be noted: protein: recombinant; tags: N-terminal GST; dsDNA, one strand shown. Put shortly: as §1

In assay [17] the target is T12, ETV3 (Homo sapiens, UniProt P41162-2 1-143).
T12 sequence: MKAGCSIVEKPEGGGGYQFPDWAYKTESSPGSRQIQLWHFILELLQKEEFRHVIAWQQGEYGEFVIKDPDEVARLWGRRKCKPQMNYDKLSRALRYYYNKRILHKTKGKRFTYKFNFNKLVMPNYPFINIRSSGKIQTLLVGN
To be noted: protein: recombinant; tags: N-terminal GST; dsDNA, one strand shown. Put shortly: as §1

Assay [18] deals with ETV6 (Homo sapiens, UniProt P41212 1-452). The settings on record: protein: recombinant; tags: N-terminal GST; dsDNA, one strand shown. Put shortly:
as §1

Sequence of ETV5 (P41161 whole entry): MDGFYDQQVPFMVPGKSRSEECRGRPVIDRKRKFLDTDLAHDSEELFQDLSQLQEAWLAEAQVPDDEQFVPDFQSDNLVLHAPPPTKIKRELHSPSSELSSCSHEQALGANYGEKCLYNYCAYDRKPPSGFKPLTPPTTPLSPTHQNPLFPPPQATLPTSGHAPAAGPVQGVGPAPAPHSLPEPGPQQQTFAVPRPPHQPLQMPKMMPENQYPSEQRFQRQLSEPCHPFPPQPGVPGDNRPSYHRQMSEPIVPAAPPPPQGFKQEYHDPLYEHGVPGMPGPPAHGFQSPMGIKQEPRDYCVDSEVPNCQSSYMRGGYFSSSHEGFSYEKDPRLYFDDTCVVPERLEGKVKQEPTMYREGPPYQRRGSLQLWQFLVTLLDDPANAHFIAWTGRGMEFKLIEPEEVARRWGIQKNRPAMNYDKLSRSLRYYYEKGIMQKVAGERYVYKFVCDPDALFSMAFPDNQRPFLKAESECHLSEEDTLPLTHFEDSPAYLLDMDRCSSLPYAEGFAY
Sequence of CRX (O43186 whole entry): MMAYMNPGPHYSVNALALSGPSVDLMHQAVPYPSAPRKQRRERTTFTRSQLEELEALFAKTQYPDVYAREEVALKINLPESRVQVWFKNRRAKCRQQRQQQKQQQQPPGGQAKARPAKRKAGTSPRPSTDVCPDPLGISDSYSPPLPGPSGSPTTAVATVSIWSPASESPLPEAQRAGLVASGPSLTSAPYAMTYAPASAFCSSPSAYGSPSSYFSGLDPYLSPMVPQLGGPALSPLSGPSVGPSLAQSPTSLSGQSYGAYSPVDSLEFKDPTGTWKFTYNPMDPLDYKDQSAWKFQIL
Sequence of HSF1 (Q00613 whole entry): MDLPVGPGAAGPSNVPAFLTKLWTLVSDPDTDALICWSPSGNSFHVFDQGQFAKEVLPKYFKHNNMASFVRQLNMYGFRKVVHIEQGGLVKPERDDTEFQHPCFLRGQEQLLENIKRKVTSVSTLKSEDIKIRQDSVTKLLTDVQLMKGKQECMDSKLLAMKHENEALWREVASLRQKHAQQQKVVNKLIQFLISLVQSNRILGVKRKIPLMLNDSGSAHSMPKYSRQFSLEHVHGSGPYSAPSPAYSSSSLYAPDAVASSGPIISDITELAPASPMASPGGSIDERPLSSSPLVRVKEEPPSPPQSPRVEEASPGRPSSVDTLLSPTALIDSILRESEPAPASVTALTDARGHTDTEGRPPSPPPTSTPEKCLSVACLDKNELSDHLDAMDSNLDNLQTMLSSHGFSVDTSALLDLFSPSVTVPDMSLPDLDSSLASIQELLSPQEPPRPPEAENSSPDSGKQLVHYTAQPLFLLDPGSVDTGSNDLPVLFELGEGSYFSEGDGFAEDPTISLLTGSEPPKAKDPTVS
Sequence of ETV6 (P41212 whole entry): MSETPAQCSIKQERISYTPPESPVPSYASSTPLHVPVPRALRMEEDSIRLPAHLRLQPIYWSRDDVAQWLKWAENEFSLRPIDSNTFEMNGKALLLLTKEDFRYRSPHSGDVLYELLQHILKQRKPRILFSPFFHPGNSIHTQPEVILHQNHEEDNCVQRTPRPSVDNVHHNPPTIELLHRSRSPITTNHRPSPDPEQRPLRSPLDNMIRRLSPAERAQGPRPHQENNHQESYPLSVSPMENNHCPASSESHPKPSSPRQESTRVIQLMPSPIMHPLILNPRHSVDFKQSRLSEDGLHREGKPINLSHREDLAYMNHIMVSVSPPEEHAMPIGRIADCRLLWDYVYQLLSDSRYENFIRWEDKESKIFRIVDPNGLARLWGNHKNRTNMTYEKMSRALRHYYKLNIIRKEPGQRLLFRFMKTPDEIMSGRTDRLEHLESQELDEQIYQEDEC
Sequence of ETV1 (P50549 whole entry): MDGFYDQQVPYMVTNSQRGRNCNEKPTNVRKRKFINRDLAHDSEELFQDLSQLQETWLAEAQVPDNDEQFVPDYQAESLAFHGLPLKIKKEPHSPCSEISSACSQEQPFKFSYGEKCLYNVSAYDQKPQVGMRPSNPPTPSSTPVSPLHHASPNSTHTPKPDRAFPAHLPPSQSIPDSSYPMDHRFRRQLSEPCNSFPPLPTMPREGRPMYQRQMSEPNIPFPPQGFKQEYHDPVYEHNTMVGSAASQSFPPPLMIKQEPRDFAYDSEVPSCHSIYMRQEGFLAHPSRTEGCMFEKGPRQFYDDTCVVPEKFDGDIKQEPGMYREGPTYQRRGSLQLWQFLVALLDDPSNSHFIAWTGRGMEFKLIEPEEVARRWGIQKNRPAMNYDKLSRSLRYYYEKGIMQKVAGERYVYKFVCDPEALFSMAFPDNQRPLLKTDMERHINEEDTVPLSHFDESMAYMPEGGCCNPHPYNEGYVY
Sequence of ELF4 (Q99607 whole entry): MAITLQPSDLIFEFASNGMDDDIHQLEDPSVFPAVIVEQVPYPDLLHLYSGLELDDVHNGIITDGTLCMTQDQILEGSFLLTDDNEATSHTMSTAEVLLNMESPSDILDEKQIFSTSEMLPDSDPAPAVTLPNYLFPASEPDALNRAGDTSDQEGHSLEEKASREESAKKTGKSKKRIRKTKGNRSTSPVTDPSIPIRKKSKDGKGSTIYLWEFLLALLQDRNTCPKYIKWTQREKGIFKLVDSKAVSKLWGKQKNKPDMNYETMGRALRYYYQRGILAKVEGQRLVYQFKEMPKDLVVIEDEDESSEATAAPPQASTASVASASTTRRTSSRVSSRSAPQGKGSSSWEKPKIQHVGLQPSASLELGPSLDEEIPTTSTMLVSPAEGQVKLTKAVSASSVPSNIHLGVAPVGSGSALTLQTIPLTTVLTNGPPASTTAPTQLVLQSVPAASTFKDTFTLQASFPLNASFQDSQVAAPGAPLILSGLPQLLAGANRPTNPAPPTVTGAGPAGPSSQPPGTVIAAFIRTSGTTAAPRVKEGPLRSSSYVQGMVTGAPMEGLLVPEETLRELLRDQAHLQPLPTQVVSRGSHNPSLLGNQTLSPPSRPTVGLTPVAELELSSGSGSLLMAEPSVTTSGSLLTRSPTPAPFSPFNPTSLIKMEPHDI

CTCAAT: the binding signal in assay [1] was 1.23 fold enrichment (6-mer frequency, TF over GST control); in assay [2], 1.31 fold enrichment (6-mer frequency, TF over GST control); in [3], 1.17 fold enrichment (6-mer frequency, TF over GST control); in [4] it was 1.17 fold enrichment (6-mer frequency, TF over GST control); in assay [5], 1.26 fold enrichment (6-mer frequency, TF over GST control); in assay [6] it was 1.3 fold enrichment (6-mer frequency, TF over GST control). The binding signal in [7] is 1.4 fold enrichment (6-mer frequency, TF over GST control); in assay [8] it was 1.22 fold enrichment (6-mer frequency, TF over GST control); in [9] it was 1.25 fold enrichment (6-mer frequency, TF over GST control); in assay [10] it was 1.27 fold enrichment (6-mer frequency, TF over GST control); in [11] it was 1.22 fold enrichment (6-mer frequency, TF over GST control); in assay [12] it was 1.36 fold enrichment (6-mer frequency, TF over GST control). Besides, the binding signal in [13] was 1.21 fold enrichment (6-mer frequency, TF over GST control); in [14] it was 1.21 fold enrichment (6-mer frequency, TF over GST control); in assay [15] it was 1.16 fold enrichment (6-mer frequency, TF over GST control); in [16], 1.27 fold enrichment (6-mer frequency, TF over GST control); in assay [17], 1.2 fold enrichment (6-mer frequency, TF over GST control); in assay [18], 1.23 fold enrichment (6-mer frequency, TF over GST control).
